Screens from PubChem.
Not all results are given here.
aSyn UTR act – Activators via SNCA 5'UTR binding, MLPCN; AID 1814, 2009; 7.1% of 300,000 active; activity score, % (tested at 7.5 µM), hits read low; alpha-synuclein 5'UTR reporter, activators screen; in the data active = activity score below about -60%
Large screens that a line does not name were inactive.

N/C(=N\OC(=O)c1ccc2c(c1)OCO2)c1cccc([N+](=O)[O-])c1	aSyn UTR act -132.7
COc1ccc(NC(=S)N2CCc3ccccc32)cc1OC	aSyn UTR act -83
COc1ccc(C)cc1NC(=O)Nc1ccc(C(=O)N2CCCC2)cc1	aSyn UTR act -63.7
Cn1cnnc1SCC(=O)c1ccc2c(c1)CCCC2	aSyn UTR act -71
CC(C)(C)C1CCC(OC(=O)c2cncc(Br)c2)CC1 (configuration not stated)	aSyn UTR act -123
CC1CCC/C(=C\Nc2ccc3c(c2)OCO3)C1=O (configuration not stated)	aSyn UTR act -119
CCSc1n[nH]c(=S)s1	aSyn UTR act -88.8
c1ccc2c(c1)CCN(c1nc3cc4c(cc3s1)OCCO4)C2	none
CCOc1cc(-c2ccccc2)nc(N)n1	aSyn UTR act -112
COc1cc(/C=C/c2noc(-c3ccccc3O)n2)ccc1OC(C)=O	aSyn UTR act -130
c1ccc(Nc2nc(CSc3ncn[nH]3)cs2)cc1	aSyn UTR act -135
Cc1cc(C(=O)COc2ncnc3sccc23)c(C)n1C	aSyn UTR act -125
Cc1cc(/C([O-])=C(/C(=S)Nc2ccc(F)cc2)[n+]2ccccc2)c(C)n1-c1ccc(F)cc1	aSyn UTR act -121
N/C(=N\OC(=O)c1ccc(Cl)cc1)c1ccccn1	none
COC(=O)c1ccccc1N/C=C/C(=O)c1ccc(Br)cc1	aSyn UTR act -132
Cc1cnc(NC(=O)c2ccco2)s1	aSyn UTR act -94
C=CCn1c(SCC(=O)Nc2ccc(F)cc2F)nnc1-c1cnccn1	aSyn UTR act -107
Cc1ccc2nc(NC(=O)c3cccc(-c4cc5ccccc5oc4=O)c3)sc2c1	aSyn UTR act -88
CC(=O)N(C1=C(N)C(=O)c2ccccc2C1=O)c1ccccc1	none
COc1ccc(NC(=S)Nc2ccc3nccnc3c2)cc1	aSyn UTR act -227
COc1ccc(/C=C2\CCC/C(=C\C=N\N(C)C)C2=O)cc1	aSyn UTR act -427
Cc1ccc(C)c(C(=O)CSc2nnnn2C(C)C)c1	aSyn UTR act -65
Nc1ccccc1C#Cc1ccc2[nH]ccc2c1	aSyn UTR act -174
S=C(NCCc1ccccc1)Nc1ccc(Cl)cc1	aSyn UTR act -135
Cc1ccc(-n2c(C)cc(/C=C3\SC(=O)NC3=O)c2C)cc1	aSyn UTR act -174.5
Cc1nnc(SCC(=O)Nc2nc3c(s2)CC(C)CC3)s1 (configuration not stated)	aSyn UTR act -75
Cc1ccc2c3c([nH]c2c1C)-c1nonc1CC3	aSyn UTR act -107
CCN1/C(=C/c2ccc3cccc(C)c3[n+]2CC)Sc2ccccc21	aSyn UTR act -134
Cc1nc(-c2ccccc2)nn1-c1ccc([N+](=O)[O-])cc1	aSyn UTR act -87
C/C(=N\NC(=O)c1c[nH]c2ccccc12)c1ccco1	aSyn UTR act -174
O=C(N/N=C/c1ccc(Br)s1)c1c[nH]c2ccccc12	aSyn UTR act -152
CC1=NN(c2ccc(C)c(C)c2)C(=O)/C1=C\C=C\c1ccc([N+](=O)[O-])o1	none
COc1ccc(C(CC(=O)Nc2nccs2)n2cccc2)cc1 (configuration not stated)	aSyn UTR act -168
CCc1ccc(Oc2cc(C)nc(N)n2)cc1	aSyn UTR act -92.5
c1ccc(-c2csc(Nc3cccnc3)n2)nc1	aSyn UTR act -218
O=C(COc1ccccc1)Nc1ccc2c(c1)nc1n2CCOC1	aSyn UTR act -85
Brc1ccc(-c2nnc(-c3ccco3)o2)cc1	aSyn UTR act -146
C=CCn1c(=S)[nH]c2scc(-c3ccc(C)o3)c2c1=O	aSyn UTR act -69
Cc1cc(C)n(-c2ccc(C(=O)NC3=NCCS3)cc2)n1	aSyn UTR act -110
COc1cc2nc(N3CCN(c4cc(C)ccc4C)CC3)nc(N)c2cc1OC	none
COc1ccc(-c2csc(NC(=O)CSc3n[nH]c(N)n3)n2)cc1	aSyn UTR act -123
CN1N=C2c3ccccc3CCC2C1c1ccc(Cl)cc1 (configuration not stated)	aSyn UTR act -101
Cc1ccc(-n2nc3c([n+]2[O-])CCc2c-3no[n+]2[O-])cc1	aSyn UTR act -140.5
COc1cc(/C=N/NS(=O)(=O)c2ccc3ccccc3c2)ccc1OCc1ccc(C(=O)O)cc1	none
COc1cccc2c1OCC(C(=O)Nc1nccs1)=C2	aSyn UTR act -122
O=C(Nc1nc2ccc([N+](=O)[O-])cc2s1)c1ccco1	aSyn UTR act -74
c1ccc(-c2csc(NC3CCCCC3)n2)cc1	aSyn UTR act -92
Cc1c(Cl)ccc2c(C(=O)NC(C)c3ccncc3)cc(-c3ccncc3)nc12 (configuration not stated)	aSyn UTR act -67
CCN=C1S/C(=C\c2cn(CC(=O)NCc3ccco3)c3ccccc23)C(=O)N1CC	none
O=C(CSc1ccccc1)NCc1ccccc1	aSyn UTR act -69
Cc1ccc(C(=O)Nc2ccc(SC(F)F)cc2)s1	aSyn UTR act -161
Fc1ccc(CCNC(=S)Nc2ccc(F)cc2)cc1	aSyn UTR act -76
Oc1ccc(Br)cc1-c1ccnn1-c1ccccc1	aSyn UTR act -114
